# Measured values: PubChem BioAssay AID485353 (National Center for Advancing Translational Sciences (NCATS), 2010)
# The campaign covered roughly 330,000 compounds. About 610 (0.18%) were called active. Not shown: some 2% with an inconclusive outcome. The list comes from a sample in which actives are over-represented; it also holds similar structures and randomly drawn compounds. Values without a mark were called inactive. The call rests on the fitted dose curve.
# Experiment: qHTS of Yeast-based Assay for SARS-CoV PLP; further: nearly all actives have a fitted effect of over 55% in size; on activity, positive = growth rescue: 0% is about no effect
# Settings: S. cerevisiae expressing SARS-CoV PLpro; Potency: growth rescue; series mostly up to 32.9 µM; activity, positive = growth rescue: at the top concentration
# Potency means the concentration at half of the fitted maximal effect.
Structure (SMILES),"activity, positive = growth rescue [%]",Potency
CCCCc1ccc(NC(=O)CN2C(=O)NC(Cc3ccccc3)C2=O)cc1 (configuration not stated),-2.87,–
CCC(=O)Nc1c(C)n[nH]c1C,–,10 µM (active)
CC(C)CC(=O)c1c[nH]c(C(=O)NCc2ccccc2)c1,0.742,–
O=C(OCc1cn(-c2ccc(Cl)c(Cl)c2)nn1)c1ccccc1Cl,-2.52,–
CC1CC(C)CN(C/C=C/c2ccccc2[N+](=O)[O-])C1 (configuration not stated),1.94,–
O.O.O.O=S(=O)([O-])OC[C@H]1O[C@@H](O[C@]2(COS(=O)(=O)[O-])O[C@H](OS(=O)(=O)[O-])[C@@H](OS(=O)(=O)[O-])[C@@H]2OS(=O)(=O)[O-])[C@H](OS(=O)(=O)[O-])[C@@H](OS(=O)(=O)[O-])[C@@H]1OS(=O)(=O)[O-].[Al],-2.8,–
CSc1nc(-c2ccco2)nn1C(=O)c1ccccc1Cl,-2.37,–
CCCN(CC1CC1)C(=S)NC(=O)c1ccccc1Br,9.93,–
CN(Cc1ccc2nsnc2c1)Cc1nc(Cc2cccc(F)c2)no1,-0.45,–
Cc1cccc(C)c1NC1=NC(=S)N(c2ccc(N(C)C)cc2)C1(C)C,-1.52,–
CCN(CC)S(=O)(=O)c1ccc2nc(CSc3nnnn3-c3ccc(O)cc3)[nH]c2c1,3.58,–
Cn1c(SCC(=O)NC2CCCCC2)nnc1-c1cc2ccccc2o1,–,10 µM (active)
CC(=O)N1N=C(c2ccncc2)OC1(Cc1ccccc1)Cc1ccccc1,0.466,–
CC(=O)NC(c1cccs1)c1cc(Br)c2cccnc2c1O (configuration not stated),-0.691,–
CC(C#N)(NC(=O)CN1CCN(S(=O)(=O)c2cc(C(F)(F)F)ccc2Cl)CC1)C1CC1 (configuration not stated),7.04,–
O=C(Nc1ccc(C(=O)O)cc1)/C(=C/c1ccc([N+](=O)[O-])cc1)NC(=O)c1ccccc1,0.0593,–
O=C(CSC(=S)N1CCOCC1)c1ccccc1,-10.4,–
S=c1[nH]c(-c2cccs2)cn1-c1ccccc1,–,11.2 µM (active)
COc1ccccc1C(=O)NN1C(=O)C2C3C=CC(O3)C2C1=O (configuration not stated),4.73,–

Structure (SMILES),"activity, positive = growth rescue [%]",Potency
CC1(C)C2CCC1(CS(=O)(=O)NCCc1c[nH]c3ccccc13)C(=O)C2 (configuration not stated),0.0459,–
CCOC(=O)c1c(N)sc2c1CCCC2=O,0.263,–
O=C(N/N=C/c1cc([N+](=O)[O-])ccc1O)/C(=C\c1cccs1)NC(=O)c1ccccc1,–,3.98 µM (active)
O=C(OCC1O[C@@H](OC(=O)c2cc(O)c(O)c(O)c2)[C@@H](OC(=O)c2cc(O)c(O)c(O)c2)[C@@H](OC(=O)c2cc(O)c(O)c(O)c2)[C@@H]1OC(=O)c1cc(O)c(O)c(O)c1)c1cc(O)c(O)c(O)c1 (some centres not stated),–,5.62 µM (active)
Cc1cc(OCCOc2cccc3cccnc23)c(C)cc1Cl,7.06,–
COc1cc(/C=N/NC(=O)c2ccoc2C)ccc1OCCN1CCCCC1,-3.16,–
O=C(NC1CCN(C(=S)NCc2ccco2)CC1)c1ccc(F)cc1,2.87,–
CC(C)CNC(=O)C1CCCN(S(=O)(=O)c2ccc(-n3cnnn3)cc2)C1 (configuration not stated),-2.95,–
CCCCNC(=O)N(O)C1N(/N=C/c2ccccc2O)C(=S)SC1(C)C (configuration not stated),-0.771,–
S=c1[nH]nc(-c2cccs2)n1/N=C/c1cn(-c2ccccc2)nc1-c1ccc(Cl)cc1,1.04,–
Cc1nc(-c2ccccc2)sc1C(=O)/C=C/N(C)C,-1.29,–
CCCN(CC1COc2ccccc2O1)C(=S)Nc1ccc(C)cc1 (configuration not stated),-48.5,–
CCc1cccc(NC(=O)COC(=O)c2cc(=O)c3ccccc3o2)c1,-5.39,–
CCc1ccccc1N1C(=O)C2C3CC(=O)C(c4ccccc43)C2C1=O (configuration not stated),-0.753,–
CN(C(=O)CN1C(=O)NC(C)(CCc2ccccc2)C1=O)c1ccccc1 (configuration not stated),-0.754,–
O=C(CNC(=O)C12CC3CC(CC(C3)C1)C2)OCC(=O)N1CCCCC1,3.92,–
O=C(NCCCCCCCCCNC(=O)C(F)(F)F)C(F)(F)F,-1.93,–
COc1ccc(N(C(=O)CNC(=O)c2ccco2)C(C(=O)NCC2CCCO2)c2ccccc2)cc1Cl (configuration not stated),3.16,–
